# A selection: hits, their analogues and other compounds. The true share with any hit is near 2.6%.
# Cruzain Triton: inhibitors of Trypanosoma cruzi cruzain with detergent. P25779. purified cruzain, Z-FR-AMC fluorescence, 0.01% Triton. Potency, µM, for the others: max response, negative = inhibition, usual class: inhibitors. 0.43% of 200,000 active;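 also: plate controls were neutral wells for no effect and buffer without enzyme for full effect; nearly all actives have a fitted effect of over 40% in size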
# Target sequence (P25779 123-467 limits assumed): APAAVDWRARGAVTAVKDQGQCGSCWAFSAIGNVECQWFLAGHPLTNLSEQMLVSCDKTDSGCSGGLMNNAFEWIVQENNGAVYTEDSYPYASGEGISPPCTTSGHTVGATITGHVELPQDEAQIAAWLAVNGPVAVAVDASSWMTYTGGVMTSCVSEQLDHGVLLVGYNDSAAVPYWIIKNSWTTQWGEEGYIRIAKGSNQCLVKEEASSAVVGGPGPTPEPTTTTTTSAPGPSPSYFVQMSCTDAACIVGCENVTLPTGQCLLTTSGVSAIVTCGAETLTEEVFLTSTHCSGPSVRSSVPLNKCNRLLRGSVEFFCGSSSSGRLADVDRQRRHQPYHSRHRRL
#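 Compounds were screened in titration against cruzain (1.5 nM) with 0.01% Triton X-100 to counter colloidal aggregation. Activity was the AMC fluorescence increase over 60 s after adding 2 uM Z-FR-AMC at pH 5.5.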
# Cruzain noTriton: cruzain (T. cruzi) inhibition without detergent. purified cruzain, Z-FR-AMC fluorescence, no detergent. Potency, µM, without a hit: max response, negative = inhibition, actives largely listed as inhibitors. 2.3% of 200,000 active;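 also: plate controls were enzyme without inhibitor for no effect and buffer without enzyme for full effect; nearly all actives have a fitted effect of over 40% in size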
#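 Detergent-free condition (0.00005% Triton X-100) in acetate buffer pH 5.5 with DTT. 1.5 nM enzyme and compound were pre-mixed 15 min, then 2 uM Z-FR-AMC substrate added; reaction progress from fluorescence change between first and third reads (60 s).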
# * hit, by the source's call; ? = inconclusive. Calls follow the shape of the dose curve; as a rule, active = well fitted curve in the direction sought with a large enough effect; inconclusive = small, poorly fitted or top-dose-only effect, or another doubt; inactive = no such curve, though single readings can be large; an effect the other way counts as inactive or inconclusive. Potency is read from the fitted curve at half-maximal effect.
SMILES,Cruzain Triton,Cruzain noTriton
NCCNC[C@H](O)CO,0.4%,0.1%
O=C(O)CCSCc1ccc(I)cc1,8.5%,-1.0%
CCC(Cn1nnc2ccccc2c1=O)NC(=O)Nc1ccccc1Cl (stereo unspecified),-1.1%,19.0%
CCOC(=O)c1c(NC(=O)Nc2cccc(Cl)c2)sc(C)c1C,-0.4%,25.1µM*
Cc1cc(C)cc(NS(=O)(=O)c2ccc(NC(=S)NC(=O)c3cccs3)cc2)c1,-2.3%,25.1µM*
Cc1ccc(/C=C/c2onc(C)c2S(=O)(=O)N2CCC(C(=O)N3CCOc4ccccc43)CC2)cc1,-3.0%,-28.3%
CCOc1ccc(NC(=O)Cn2nc(Cc3cccnc3)c3ccccc3c2=O)cc1,-1.4%,-8.4%
CC(C)[C@@H](CC(=O)N[C@@H]1CCCC[C@H]1C(=O)N[C@H](CC(=O)N[C@@H](CCC(=O)O)CC(=O)O)Cc1c[nH]c2ccccc12)NC(=O)C[C@H](Cc1c[nH]c2ccccc12)NC(=O)[C@@H]1CNCC[C@H]1N,2.9%,14.6%
COc1ccc(CNC(=O)c2cc(Nc3ccccc3C)nc3ccccc23)cc1,-12.2%,25.1µM*
COc1cc([N+](=O)[O-])ccc1NC(=O)CCCOc1cc(C)ccc1C,-8.3%,3.3%
CCOc1ccc(S(=O)(=O)c2c(C(=O)c3ccc(C)cc3)cnc3cc4c(cc23)OCCO4)cc1,-4.8%,6.31µM*
N#Cc1ccc(Oc2ccc(-c3nc4ccccc4nc3-c3ccccc3)cc2)cc1C#N,-4.2%,?
O=P1(O)Oc2c(c(-c3ccccc3)cc3ccccc23)-c2c(-c3ccccc3)cc3ccccc3c2O1,-27.4%,?
O=C(Cc1ccc(S(=O)(=O)N2CCCC2)s1)Nc1nc2c(s1)CCCC2,-16.6%,20µM*
CCOC(=O)c1sc(N(Cc2ccccc2)C(=O)COC(=O)c2ccccc2O)nc1C,-6.6%,-15.7%
CSCCC(NC(=O)c1cccc([N+](=O)[O-])c1)c1nc2ccccc2[nH]1 (stereo unspecified),-26.8%,?
C=C(C(C)=O)C(O)c1cccc(Br)c1 (stereo unspecified),4.5%,3.8%
CCOc1ccc(S(=O)(=O)N2CCCCC2)c2ccccc12,-1.2%,-5.1%
COc1ccc(C(=O)NCC(=O)OCc2cc(=O)n3nc(C4CCCCC4)sc3n2)cc1,-3.1%,14.6%
CC(=O)c1cccc(NC(=O)c2nc(-c3ccccc3)n(-c3ccccc3C)n2)c1,-5.9%,7.94µM*
CNC(=S)N/N=C/c1cccc(OCc2ccccc2F)c1,-10.1%,?
CCc1ccc(Nc2cc(C)nc3nc(Cc4ccc(Cl)cc4)nn23)cc1,-6.1%,-16.8%
NCCC[C@@H](CC(=O)N[C@@H]1CCNC[C@H]1C(=O)N[C@H](CC(=O)N[C@@H](CCC(=O)O)CC(=O)O)Cc1ccccc1)NC(=O)C[C@H](Cc1c[nH]c2ccccc12)NC(=O)[C@@H]1CCCC[C@H]1N,-0.6%,-17.9%
COc1ccc(NC(=O)c2ccc(-c3nc(COc4ccccc4)c(C)o3)cc2)cc1,-1.6%,2.1%
CCOc1ccc(N/N=C(/C#N)C(N)=O)cc1,-9.1%,-20.8%
SMILES,Cruzain Triton,Cruzain noTriton
CCOc1ccc(CCNc2ncnc3onc(C)c23)cc1OCC,-1.4%,9.6%
Cc1ccccc1CN1c2ccccc2-c2nc(SCC(=O)c3ccc(Cl)cc3)ncc2S1(=O)=O,1.1%,-14.8%
CCc1ccc(-n2nc3cc(C)c(NC(=O)c4cc(Cl)ccc4OC)cc3n2)cc1,0.3%,-3.9%
CC(C)Cn1c(=O)c2sccc2n2c(CCCC(=O)NCCc3ccc(Cl)cc3)nnc12,-2.4%,17.9%
O=[N+]([O-])c1cc(/C=N\Nc2nccs2)ccc1O,17.8µM*,31.6µM*
Cc1ccc(Cl)cc1-n1c(CCC(=O)O)ccc1-c1cccs1,-15.5%,1.1%
O=c1oc2c(CN3CCOCC3)c(O)c(Cl)cc2c2c1CCC2,25.1µM*,?
Cc1cc(C(=O)CN2C(=O)NC(c3ccccc3)(c3ccccc3)C2=O)c(C)n1Cc1ccco1,-2.1%,?
O=C(CSc1nnc(-c2c[nH]c3ccccc23)o1)N(Cc1ccccc1)c1ccc(F)cc1,-5.5%,12.6µM*
CCCn1c(-c2ccc(F)cc2)nc2c(NCCCN3CCOCC3)nc(C)nc21,7.1%,-4.0%
Cc1sc2nc(SCc3ccccc3)n(Cc3ccco3)c(=O)c2c1C,-0.1%,?
COc1ccc(C(=O)Nc2ccc(N3CCCC3)cc2)cc1,?,10µM*
COc1cc(NC(=O)CSc2nc(C)c(C)c(C)n2)c(C)cc1[N+](=O)[O-],-2.5%,5.4%
O=C(Nc1nc2ccc(Oc3ccccc3)cc2s1)c1cc([N+](=O)[O-])ccc1N1CCOCC1,-17.6%,15.8µM*
O=C(N/N=C/c1ccc(Br)o1)c1ccc2c(c1)OCCO2,-6.3%,-12.4%
O=C(/C=C/c1ccco1)N/C(=C\c1ccccc1)C(=O)NCCc1nc2ccccc2[nH]1,-17.8%,-18.4%
O=C(NCc1ccco1)c1ccc(=O)oc1,-9.0%,-17.2%
O=C(Cc1cn2ccsc2n1)Nc1ccccn1,-6.9%,-29.3%
CCOc1ccc(C(=O)Nc2cccc(NC(=O)c3ccco3)c2)cc1Cl,-9.4%,-3.5%
Cc1cc2oc(=O)cc(CN3CCc4ccccc43)c2cc1Cl,-3.8%,?
Cc1nc(NC(=O)c2ccc(Cl)cc2)sc1-c1csc(Nc2cccc(F)c2)n1,8.8%,10µM*
CCOC(=O)c1cnc2c(C)c(Cl)ccc2c1Nc1ccc(N2CCOCC2)cc1,-1.1%,-4.8%
COC(=O)c1ccc(NC(=O)CSc2nnc(COc3ccc4c(c3)CCCC4)o2)cc1,5.4%,10µM*
COc1cccc(NC(=O)c2ccc(-c3nc(COc4ccccc4)c(C)o3)cc2)c1,-1.8%,-7.2%
C/C(=N\NC(=O)c1ccc(Cl)c(Cl)c1)c1ccc(Br)s1,2.2%,25.1µM*
SMILES,Cruzain Triton,Cruzain noTriton
COc1ccc(NC(=O)c2sc3cc(C(F)(F)F)cnc3c2-c2cccs2)cc1,3.3%,-4.0%
Cc1cccc(C(=O)N=c2c(C#N)cc3c(=O)n4cccc(C)c4nc3n2Cc2ccco2)c1,8.91µM*,15.8µM*
CSc1nnc2c3cc(C)ccc3n(Cc3ccccc3)c2n1,?,25.1µM*
O=C(Nc1ccc([N+](=O)[O-])cc1)c1cn(-c2ccccc2)nc1-c1cc2ccccc2o1,-2.9%,7.94µM*
O=C(Oc1ccccc1)N1CCC2(CC1)CCN(c1ccccc1)CC2,-5.3%,-1.8%
O=C(COC(=O)c1cccc(N2C(=O)c3ccccc3C2=O)c1)Nc1ccccc1,-1.9%,5.6%
COC(=O)c1ccc(C(NC(=O)OCc2ccccc2)/C(F)=C/[C@@H](C)C(=O)NCc2cccnc2)cc1 (stereo partly specified),-7.9%,27.4%
O=S(=O)(Nc1ncccc1O)c1ccc(Cl)cc1,4.2%,3.4%
Cc1cc(C)nc(N/N=C/C=C/c2ccccc2)n1,-7.1%,-2.8%
Cc1nn(-c2ccccc2)c(Cl)c1/C=C1/C(=N)N2N=C(C(C)C)SC2=NC1=O,-6.4%,?
CCn1c(-c2ccc(-c3ccccc3)cc2)c[nH]c1=S,4.6%,10µM*
CCOc1ccc(NC(=O)CSC2=Nc3ccccc3C3=NC(Cc4ccccc4)C(=O)N23)cc1 (stereo unspecified),-3.2%,7.3%
CCOC(C)(C)C,2.2%,-7.6%
CCOC(=O)c1ccc(S(=O)(=O)NCC(c2ccc(N(C)C)cc2)c2c[nH]c3ccccc23)cc1 (stereo unspecified),-4.3%,?
COc1cc(-c2ccc(N=C=O)c(OC)c2)ccc1N=C=O,-3.6%,31.6µM*
CCN1CCN(C(C)C(=O)Nc2c(C)n(C)n(-c3ccccc3)c2=O)CC1 (stereo unspecified),7.2%,-5.2%

# Compound activity: PubChem BioAssay, National Center for Advancing Translational Sciences (NCATS)
